PubChem BioAssay AID1259421 (Broad Institute, 2018)
Several values for one entry are separate records, joined by “and”; a condition that tells them apart may be missing. Identical values can stand only once. Among all 6,400 compounds or so, about 610 (9.5%) were called active. Cut-off read from the data, not from the text of the source: active = activity change below about -70%; inconclusive = no clear call, values can overlap the other calls; inactive = above that. What follows is part of a selection rich in actives, with near analogues and random picks from the rest. More than one record can exist for a structure, and the calls need not agree.

Experiment: Toxoplasma gondii ME49Luc growth in HeLa cells, luciferase, no IFN-y, primary screen (AID 1259421)
Details: T. gondii ME49Luc in HeLa, 72 h, stronger effect = lower value, concentration not given here

SMILES	activity change, negative = inhibition
CN1[C@@H]2CC[C@H]1CC(OC(=O)N1Cc3ccccc3NC1=O)C2 (stereo not given in full)	15% (inactive) and 8.45% (inactive)
c1ccc(CC(c2ccccc2)N2CCCCC2)cc1 (stereo not given)	9.17% (inactive) and 15.7% (inactive)
N[C@H](CO)Cc1ccccc1	1.26% (inactive)
C[C@]12C[C@H]3S[C@H]3C[C@@H]1CC[C@@H]1[C@@H]2CC[C@]2(C)[C@@H](O)CC[C@@H]12	-16.5% (inactive)
CN1C(=O)CCS(=O)(=O)C1c1ccc(Cl)cc1 (stereo not given)	18% (inactive) and -3.16% (inactive)
C[N+]1(C)CCc2cc3c(cc2C1[C@@H]1OC(=O)c2c1ccc1c2OCO1)OCO3 (stereo not given in full)	-1.51% (inactive) and 8.52% (inactive)
N#Cc1ccccc1-c1cc(-c2ccccn2)cn(-c2ccccc2)c1=O	3.7% (inactive)
O=Cc1cn(Cc2ccc(Cl)cc2)c2ccccc12	3.18% (inactive)
COc1ccc2c(c1O)-c1cc(O)cc3c1[C@@H](C2)N(C)CC3	-5.61% (inactive)
C[C@H](N)Cn1ccc2cc(F)c(Cl)cc21	7.22% (inactive)
CC[C@H]1CN2CCC1C[C@@H]2[C@@H](O)c1ccnc2ccc(OC)cc12 (stereo not given in full)	14.8% (inactive) and 8.86% (inactive)
O=C(O)COc1ccc(Cl)cc1Cl	5.11% (inactive)
CC1(C)C(=O)C=C[C@@]2(C)C1C[C@@H](O)[C@]1(C)C2CC[C@@]2(C)[C@H](c3ccoc3)OC(=O)[C@H]3O[C@]321 (stereo not given in full)	13.2% (inactive)
CN[C@@H](C)[C@H](O)c1ccccc1	-0.966% (inactive)
Oc1ccc2c3c1O[C@H]1c4[nH]c5ccccc5c4C[C@@]4(O)C(C2)N(CC2CC2)CC[C@]314	10.7% (inactive)
O=C(O)C(=O)CBr	-21.8% (inactive)
Oc1ccc2c3c1O[C@H]1c4oc5ccccc5c4C[C@@]4(O)C(C2)N(CC2CC2)CC[C@]314	-2.8% (inactive)
Cc1[nH]cnc1CCN	7.41% (inactive)
C=CC[C@@]1(O)CC[C@H]2[C@@H]3CCC4=CC(=O)CCC4=C3C=C[C@@]21C	9.86% (inactive)
CN1C2C[C@H](OC(=O)[C@H](CO)c3ccccc3)C[C@H]1[C@@H](O)C2	4.91% (inactive)
NC1CCN(c2cccnc2)C1 (stereo not given)	10.7% (inactive)
COc1cc2c3cc1Oc1c(OC)c(OC)cc4c1[C@@H](Cc1cccc(c1)Oc1ccc(c(O)c1)C[C@@H]3N(C)CC2)N(C)CC4	-11.3% (inactive)
C=C[C@H]1CN2CC[C@H]1C[C@@H]2[C@H](O)c1ccnc2ccccc12	-7.58% (inactive)
C[C@]12[C@H](O)CC3C(CC[C@@H]4C[C@@H](O)CC[C@]34C)[C@@]1(O)CC[C@@H]2C1=CC(=O)OC1 (stereo not given in full)	-84.3% (active)
COc1cccc2c1C(=O)c1c(O)c3c(c(O)c1C2=O)C[C@@](O)(C(=O)CO)C[C@@H]3O[C@H]1C[C@H](N2CCO[C@H](OC)C2)[C@H](O)[C@H](C)O1	-77.1% (active)
C[C@H](NC(=O)[C@@H](N)Cc1ccc(O)cc1)C(=O)NCC(=O)N(C)[C@@H](Cc1ccccc1)C(=O)N[C@H](CO)CCS(C)=O (stereo not given in full)	12.9% (inactive)
CC(=O)OCC1=C(C(=O)O)N2C(=O)[C@@H](NC(=O)CCCC(N)C(=O)O)C2SC1.[Zn] (stereo not given in full)	20.4% (inactive)

SMILES	activity change, negative = inhibition
CCCCC(CC)COC(=O)c1ccccc1C(=O)OCC(CC)CCCC (stereo not given)	9.98% (inactive)
CC(C)[C@]12O[C@H]1[C@@H]1O[C@]13[C@]1(O[C@H]1C[C@H]1C4=C(CC[C@@]13C)C(=O)OC4)[C@@H]2O	-86.5% (active)
COc1ccc2c(c1OC)C(=O)O[C@@H]2[C@H]1c2cc3c(cc2CCN1C)OCO3	2.97% (inactive)
CCc1cccc(CC)c1NC1=NCCN1	5.66% (inactive)
CCN1C[C@]2(OC(=O)c3ccccc3NC(C)=O)CC[C@@H](OC)[C@]34C1[C@@H](C[C@H]23)[C@@]1(O)C[C@H](OC)[C@H]2C[C@H]4[C@]1(O)[C@H]2OC	10.9% (inactive)
COC[C@H]1OC(=O)c2coc3c2[C@@]1(C)C1=C(C3=O)C2CCC(=O)[C@@]2(C)C[C@H]1OC(C)=O (stereo not given in full)	-5.28% (inactive)
CCNC(=O)C1OC(n2cnc3c(N)ncnc32)C(O)C1O (stereo not given)	1.34% (inactive)
CC1(C)C(=O)[C@@H]2O[C@@H]2[C@@]2(C)C1C[C@@H](O)[C@]1(C)C2CC[C@@]2(C)[C@H](c3ccoc3)OC(=O)C3OC321 (stereo not given in full)	20.5% (inactive)
Fc1ccc(C(OCCN2CCN(C/C=C/c3ccccc3)CC2)c2ccc(F)cc2)cc1	-83.2% (active) and -79.9% (active)
C[C@]12CCC(=O)C(=O)C1CC[C@@H]1[C@@H]2CC[C@]2(C)C(=O)CC[C@@H]12 (stereo not given in full)	1.31% (inactive)
C[C@H]1CN(Cc2ccc(CC(=O)N3CCC(Nc4cccc(F)c4)CC3)cc2)CCN1	4.86% (inactive)
Oc1ccc2c3c1OC1c4[nH]c5ccccc5c4CC4(O)C(C2)N(CC2CC2)CCC314 (stereo not given)	6.33% (inactive)
C[C@@H]1O[C@@H](O[C@@H]2C[C@@H](O)[C@]3(CO)[C@H]4[C@H](O)C[C@]5(C)[C@@H](C6=CC(=O)OC6)CC[C@]5(O)[C@@H]4CC[C@]3(O)C2)[C@H](O)[C@H](O)[C@H]1O	-77.1% (active)
O=C1Nc2ccccc2C2(CCN(CCc3ccc(C(F)(F)F)cc3)CC2)O1	16.5% (inactive) and 18.9% (inactive)
CC(C)CCCC1(C)C=Cc2c(O)c3c(c(CCC(C)C)c2O1)OC12C(CC4CC1C(C)(C)OC2(CCC(C)C(=O)O)C4O)C3=O (stereo not given)	-3.34% (inactive)
C[C@]12CCC3C(CC[C@H]4CC(=O)CC[C@]34C)C1CCC2=O (stereo not given in full)	1.73% (inactive)
NCCc1cccc(O)c1	-9.36% (inactive)
C=C1CC2C(CC[C@]3(C)C(=O)CCC23)[C@@]2(C)C=CC(=O)C=C12 (stereo not given in full)	11.4% (inactive)
c1ccc2c(c1)[I+]c1ccccc1-2	-67.1% (inactive) and -88.6% (active)
Clc1cccc(SC2CCNCC2)n1	18.6% (inactive)
Cc1cc(C)cc(C(=O)OC2CC3CCC(C2)N3C)c1 (stereo not given)	-12.3% (inactive) and -9.52% (inactive)
CC(C)(C)c1cc(C=C(C#N)C#N)cc(Br)c1O	-39.2% (inactive)
COC(=O)CN1CN(c2ccccc2)C2(CCN(Cc3ccc4ccccc4c3)CC2)C1=O	13.3% (inactive)
CCCCCCCCCCCCCC(=O)O[C@@H]1[C@@H](C)[C@@]2(O)[C@@H](C=C(CO)C[C@]3(O)C(=O)C(C)=C[C@@H]23)[C@@H]2C(C)(C)[C@]12OC(C)=O	-85.6% (active) and -84.7% (active)
CN1CC2CCCC(C1)C2OC(=O)C(O)(c1ccccc1)C1CCCC1 (stereo not given)	36% (inactive)
C[C@]12CC/C(=N\OCCN)C[C@@H]1C(=O)C[C@@H]1[C@@H]2CC[C@]2(C)C(=O)CC[C@@H]12	14.1% (inactive)
C=C(C)[C@@H]1[C@H]2OC(=O)[C@H]1[C@]1(O)C[C@H]3O[C@]34C(=O)O[C@H]2[C@]14C	2.63% (inactive)

SMILES	activity change, negative = inhibition
CC1(C)CC(O)CC(C)(C)N1O	8.37% (inactive) and 5.38% (inactive) and 2.68% (inactive)
O=C(N[C@H]1CN2CCC1CC2)c1cc2cccc(Cl)c2s1	25.6% (inactive)
O=C1CCCC2C3CC(CN12)[C@@H]1CCCCN1C3 (stereo not given in full)	14.8% (inactive) and -1% (inactive)
C[C@]12CCC3C(CC[C@]4(O)C[C@@H](O)CC[C@]34C=O)[C@@]1(O)CCC2C1=CC(=O)OC1 (stereo not given in full)	-72.5% (active) and -88.8% (active)
C/C=C(\C)C(=O)N[C@@H](c1ccccc1)[C@@H](O)C(=O)O[C@H]1C[C@@]2(O)[C@@H](OC(=O)c3ccccc3)[C@@H]3[C@]4(OC(C)=O)CO[C@@H]4C[C@H](O)[C@@]3(C)C(=O)[C@H](OC(C)=O)C(=C1C)C2(C)C	-82.1% (active)
C#Cc1cccc2c1c(C(=O)c1ccc(Cn3c(C)nc4cnccc43)c(F)c1)cn2C(=O)N(C)C	-7.53% (inactive)
OC1(c2ccc(Cl)cc2)c2ccccc2C2=NCCN21 (stereo not given)	22.1% (inactive)
OC12C3C4CC5C6C4C1C6C(C53)N2CCc1cccc(F)c1 (stereo not given)	18.7% (inactive) and 6.8% (inactive)
CCCCC/C=C\C/C=C\C/C=C\C/C=C\CCCC(=O)Nc1ccc(O)cc1	-78.5% (active)
CCN1CC2(COC(=O)c3ccccc3N3C(=O)CC(C)C3=O)CCC(OC)C34C5CC6C(OC)CC(O)(C5C6OC)C(O)(C(OC)C23)C14 (stereo not given)	4.55% (inactive)
CC1(C)C2CC(=O)[C@]3(C)C(CC[C@@]4(C)[C@H](c5ccoc5)OC(=O)[C@H]5O[C@]543)[C@@]2(C)C(=O)C[C@H]1O (stereo not given in full)	-1.25% (inactive)
CC(=O)Oc1ccc(/C=C/c2cc(OC(C)=O)cc(OC(C)=O)c2)cc1	11.4% (inactive)
CC(C)(C)NCC(O)COc1cccc2[nH]c(C#N)cc12 (stereo not given)	-74.6% (active)
COC(=O)/C=C/C(=O)N[C@@H]1CC[C@@]2(O)[C@H]3Cc4ccc(O)c5c4[C@@]2(CCN3CC2CC2)[C@H]1O5	16.5% (inactive)
Cc1o[nH]c(=O)c1C[C@H](N)C(=O)O	13.1% (inactive)
CC(=O)C1CCC2C3CCC4C[C@H](O)CCC4(C)C3C[C@H](O)C12C (stereo not given in full)	3.84% (inactive)
CN(C(=O)Cc1ccccc1)C(CN1CCCC1)c1ccccc1 (stereo not given)	6.5% (inactive)
CN(C(=O)Cc1ccc(Cl)c(Cl)c1)[C@H](CN1CCCC1)c1ccccc1	8.8% (inactive) and 17.5% (inactive)
c1cc2c(c(N3CCNCC3)c1)OCCO2	-0.0388% (inactive)
C[C@]12CC[C@@H](O)C[C@@H]1CC[C@@H]1[C@@H]2CC[C@]2(C)[C@@H](C(=O)CO)CC[C@@H]12	8.82% (inactive)
CN1CCC2=C(C1)c1ccccc1Cc1ccccc12	3.96% (inactive)
Oc1ccc2c(c1)[C@@]13CCCC[C@@]1(O)[C@@H](C2)N(CC1CCC1)CC3	18.4% (inactive)
CN(C)CCc1ccc(O)cc1	15.3% (inactive) and 3.73% (inactive)
C#CC1(O)CCC2C3CCC4=CC(=O)CCC4(C)C3CCC21C (stereo not given)	-6.31% (inactive) and -17.5% (inactive)
C[C@H](N)Cc1cnc[nH]1	10.9% (inactive)
C[C@]12CC[C@H](OC3OC(O)C(O)C(O)C3O)C=C1CCC1C2CC[C@]2(C)[C@@H](c3ccc(=O)oc3)CC[C@]12O (stereo not given in full)	-83.9% (active)
